Among the test systems are HCT-15 colon; HT29 colon; SNB-75 CNS; SNB-19 CNS; U251 CNS; PC-3 prostate; SK-MEL-5 melanoma; UACC-62 melanoma; LOX IMVI melanoma; SK-MEL-28 melanoma.
Assay in all cases: NCI-60 one-dose screen, 48 h (100 = growth as untreated, 0 = no growth, -100 = all killed)
Common to all, as to conditions: 10 µM unless noted

About 83,000 compounds went through this panel and 20% of them were active in at least one assay; those are over-represented in the sample as a whole.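 In brief: 96-well plates, 48 h treatment, single concentration, percent growth endpoint.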 Unmarked numbers belong to inactive results. The source made the active and inactive calls. How the source made its calls: active means growth percent below 10; inactive means the rest.

Consider `CCOC(=O)N1CC1`, for which the growth with HCT-15 colon was 96.3%; in the experiment on HT29 colon, 97.5%; with SNB-75 CNS, 90.8%; in the experiment on SNB-19 CNS it was 98.4%; with U251 CNS, 96.3%; in the experiment on PC-3 prostate it was 88.1%. In addition, the growth in the experiment on SK-MEL-5 melanoma was 101%; with UACC-62 melanoma it was 88.4%; in the experiment on LOX IMVI melanoma, 92.7%; with SK-MEL-28 melanoma, 103%.
As to `CCC(=O)Nc1ccc(Cl)c(Cl)c1`, the growth was 101% in the experiment with HCT-15 colon; 91.3% in the experiment on HT29 colon; 102% in the experiment with SNB-75 CNS; 107% in the experiment on SNB-19 CNS; 95.7% in the experiment on U251 CNS; 88.9% in the experiment on PC-3 prostate. Further, the growth in the experiment on SK-MEL-5 melanoma was 101%; in the experiment on UACC-62 melanoma it was 96.6%; in the experiment on LOX IMVI melanoma, 98.3%; in the experiment with SK-MEL-28 melanoma it was 102%.
Turning to `CC(C)=CCC/C(C)=C/C=N\N=C(/N)N[N+](=O)[O-]`, the growth in the experiment with HCT-15 colon was 97.6%; in the experiment on HT29 colon it was 97.6%; in the experiment on SNB-75 CNS it was 89.8%; in the experiment with SNB-19 CNS, 99.2%; in the experiment with U251 CNS, 93.5%; with PC-3 prostate it was 97.6%. For the same molecule, the growth is 98.8% in the experiment with SK-MEL-5 melanoma, 95.6% in the experiment with UACC-62 melanoma, 94.8% with LOX IMVI melanoma and 114% with SK-MEL-28 melanoma.
Regarding `[Au+].[N-]=C=O.c1ccc(CN2[CH-]N(Cc3ccccc3)C(c3ccccc3)=C2c2ccccc2)cc1`, the growth was 51.9% with HCT-15 colon; 88.4% with HT29 colon; 79.2% in the experiment on SNB-75 CNS; 58.7% with SNB-19 CNS; 47.8% in the experiment on U251 CNS; 84.1% in the experiment with PC-3 prostate. Further, the growth in the experiment on SK-MEL-5 melanoma was 96.9%; in the experiment on UACC-62 melanoma it was 78%; in the experiment with LOX IMVI melanoma it was 94.7%; with SK-MEL-28 melanoma, 92.8%.
In the case of `CNC(=O)Oc1ccc(C(C)(C)C)cc1OC(=O)NC`, the growth is 90.5% with HCT-15 colon; 88.8% in the experiment on HT29 colon; 91% in the experiment on SNB-75 CNS; 101% with SNB-19 CNS; 92.3% in the experiment with U251 CNS; 94% in the experiment with PC-3 prostate. The growth is 98.9% in the experiment with SK-MEL-5 melanoma, 99.6% in the experiment with UACC-62 melanoma, 92.4% in the experiment with LOX IMVI melanoma and 107% in the experiment with SK-MEL-28 melanoma.
For `CO[C@H]1CC[C@@]2(C)C(=CC[C@@H]3[C@@H]2CC[C@]2(C)C(=O)C(=O)C[C@@H]32)C1`, the growth in the experiment with HCT-15 colon was 103%; in the experiment on HT29 colon it was 106%; with SNB-75 CNS it was 103%; in the experiment with SNB-19 CNS, 94.8%; in the experiment with U251 CNS it was 104%; in the experiment with PC-3 prostate it was 84.2%. Moreover, the growth in the experiment with SK-MEL-5 melanoma is 99%; with UACC-62 melanoma, 92.5%; in the experiment on LOX IMVI melanoma it was 92.5%; in the experiment on SK-MEL-28 melanoma, 117%.
In the case of `CCOC(=O)CCN(C)C1=Nc2ccc(Cl)cc2C(c2ccccc2)=[N+]([O-])C1`, the growth in the experiment on HCT-15 colon was 105%; in the experiment on HT29 colon, 82%; in the experiment with SNB-75 CNS it was 99.5%; with SNB-19 CNS, 99.3%; with U251 CNS, 100%; with PC-3 prostate, 91%. Besides, the growth is 100% with SK-MEL-5 melanoma, 93.4% in the experiment on UACC-62 melanoma, 99.8% with LOX IMVI melanoma and 121% in the experiment on SK-MEL-28 melanoma.
For `COC(=O)[C@@H](C)C[C@H](Cc1ccccc1)NC(=O)c1csc([C@@H](C[C@H](C(C)C)N(C)C(=O)[C@@H](NC(=O)[C@H]2CCCCN2C)C(C(F)(F)F)C(F)(F)F)OC(C)=O)n1`, the growth is 22.3% in the experiment with HCT-15 colon; 14.4% with HT29 colon; 14.9% with SNB-75 CNS; 23.2% with SNB-19 CNS; 3.74% (active) in the experiment on U251 CNS; 27.2% in the experiment with PC-3 prostate. The growth is -18.5% (active) in the experiment with SK-MEL-5 melanoma, 26.4% in the experiment on UACC-62 melanoma, 13.5% in the experiment with LOX IMVI melanoma and 71.5% in the experiment with SK-MEL-28 melanoma.
For the molecule `CCCCCCCCC(CO)NCCc1ccccc1` (stereo not given), the growth in the experiment with HCT-15 colon is 102%; in the experiment with HT29 colon, 73.6%; with SNB-75 CNS, 108%; in the experiment with SNB-19 CNS, 102%; in the experiment with U251 CNS, 93.3%; in the experiment on PC-3 prostate it was 73.5%. Also, the growth with SK-MEL-5 melanoma was 101%; in the experiment with UACC-62 melanoma it was 98.5%; in the experiment with LOX IMVI melanoma, 103%; with SK-MEL-28 melanoma it was 108%.
With `COC(=O)C1CCC(NC(=O)c2csc([C@@H](C[C@H](C(C)C)N(C)C(=O)[C@@H](NC(=O)[C@H]3CCCCN3C)C(C)C)OC(C)=O)n2)CC1` (stereo not given in full), the growth in the experiment with HCT-15 colon was 11.5%; with HT29 colon, -0.603% (active); with SNB-75 CNS it was 61.6%; in the experiment with SNB-19 CNS, 38.4%; in the experiment on U251 CNS, 2.97% (active); in the experiment on PC-3 prostate, 28.9%. For the same molecule, the growth with SK-MEL-5 melanoma is -27.7% (active); with UACC-62 melanoma, 48.1%; in the experiment on LOX IMVI melanoma, 21.5%; in the experiment on SK-MEL-28 melanoma, 60%.
With `O=C([O][Hg][c]1ccccc1)c1ccccc1`, the growth in the experiment with HCT-15 colon is -62.7% (active); in the experiment on HT29 colon it was -14.8% (active); with SNB-75 CNS, -4.27% (active); with SNB-19 CNS, 56.8%; in the experiment with U251 CNS, -31.9% (active); in the experiment on PC-3 prostate, 35.4%. The growth is 5.37% (active) in the experiment on SK-MEL-5 melanoma, -42.3% (active) in the experiment on UACC-62 melanoma, -80.3% (active) in the experiment with LOX IMVI melanoma and -61.1% (active) in the experiment on SK-MEL-28 melanoma.
With `O=NNc1ccccn1`, the growth in the experiment with HCT-15 colon was 40.2%; with HT29 colon, 34.3%; with SNB-75 CNS it was 95.5%; with SNB-19 CNS, 101%; in the experiment on U251 CNS, 80.1%; in the experiment with PC-3 prostate, 82.9%. Also, the growth with SK-MEL-5 melanoma is 99.3%; with UACC-62 melanoma, 85.9%; in the experiment with LOX IMVI melanoma, 71.1%; in the experiment with SK-MEL-28 melanoma it was 100%.
`CCOC(=O)[C@@H](C)C[C@H](Cc1ccccc1)NC(=O)c1csc([C@@H](C[C@H](C(C)C)N(C)C(=O)CNC(=O)[C@H]2CCCCN2C)OC(C)=O)n1`: the growth in the experiment on HCT-15 colon is 12.8%; in the experiment with HT29 colon, 4.5% (active); in the experiment on SNB-75 CNS, -13.4% (active); in the experiment with SNB-19 CNS it was 17.4%; in the experiment with U251 CNS, 18.7%; in the experiment on PC-3 prostate, 22.7%. Besides, the growth is 13.5% in the experiment on SK-MEL-5 melanoma, 29.8% in the experiment with UACC-62 melanoma, 34.3% in the experiment on LOX IMVI melanoma and 57.1% in the experiment with SK-MEL-28 melanoma.
